High-throughput results as filed in PubChem BioAssay.
Sampled rows, rich in hits. Any-hit rate of the full collection: about 21%.
Pf growth 48h: P. falciparum growth inhibition at 48 hours (one generation) | P. falciparum luciferase growth in erythrocytes, 48 h | Potency, µM (top dose mostly 28.7 µM), for the others: at the highest dose activity change, negative = inhibition, hits mostly inhibitors | actives 5.9% (n = 310,000) | AID 504832; active = well fitted inhibition curve with a large enough effect; inconclusive = small, poorly fitted or top-dose-only effect, or another doubt; inactive = no such curve, though single readings can be large or run the other way; note: potency is the fitted concentration of half-maximal effect; % is set by controls: 0 for no effect and ±100 for the full control effect
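Growth was read as firefly luciferase luminescence after a 48 h, 37 C, 5% CO2 exposure of compounds to reporter-bearing P. falciparum cultures (0.1% parasitemia, 2% hematocrit final) in Albumax-supplemented RPMI 1640.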
CHX counter: counter-screen hit for Shiga toxin inhibitors, cycloheximide. cell reporter, cycloheximide protein synthesis inhibition counterscreen. max response, %. actives 12% (n = 300,000). AID 2314; in the data active = max response mostly above about 13%, no sharp cut-off; inactive = mostly below about 14%; note: read at 38.3 µM for the half of the compounds with a filed dose; 0% is about no effect
Shiga toxin inh: Shiga toxin inhibition; Vero cells, Shiga toxin protein synthesis inhibition reporter; inhibition, % at 38.7 µM; actives 9.2% (n = 290,000); AID 2315; in the data active = inhibition mostly above about 28%, no sharp cut-off; inactive = mostly below about 43%; note: 0% is about no effect
SARS PLP yeast: blocks SARS-CoV papain-like protease in a yeast assay; S. cerevisiae expressing SARS-CoV PLpro, growth rescue; Potency, µM (doses to about 32.9 µM), inactives show top-dose activity, positive = growth rescue, actives largely listed as activators; actives 0.19% (n = 330,000); AID 485353; note: potency is the fitted concentration of half-maximal effect; 0% is about no effect; nearly all actives have a fitted effect of over 55% in size
NS1 function inh: inhibitors of influenza NS1 protein function. Potency, µM (doses to about 46.1 µM), for inactives: at the top dose activity, positive = more growth. actives 0.4% (n = 270,000); note: potency is the fitted concentration of half-maximal effect; actives are rising curves; nearly all actives have a fitted effect of over 50% in size
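OD600 was taken as the measure of yeast growth restored by compound in an NS1-expressing S. cerevisiae strain. Cells had been washed out of glucose medium and diluted 1:100 into galactose -URA medium, pH 6.0.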
Pf growth 96h: P. falciparum growth inhibition at 96 hours | P. falciparum luciferase reporter growth, 96 h | Potency, µM (series often up to 28.7 µM), inactives show at the top dose activity change, negative = inhibition, hits mostly inhibitors | actives 6.9% (n = 320,000) | AID 504834; active = well fitted inhibition curve with a large enough effect; inconclusive = small, poorly fitted or top-dose-only effect, or another doubt; inactive = no such curve, though single readings can be large or run the other way; note: potency is the fitted concentration of half-maximal effect; % is set by controls: 0 for no effect and ±100 for the full control effect
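Compounds incubated with erythrocytes infected by luciferase-expressing P. falciparum (2% hematocrit, 0.05% parasitemia final) for 96 hours, 37 C in 5% CO2. Growth inhibition scored as decreased luciferase luminescence.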
Starred values were filed as active, the others as inactive; i = inactive; ? = inconclusive; . = not tested or not shown; [ ] = dose if it differs, or a comment. Unless noted, calls come from the whole dose curve.

SMILES	Pf growth 48h	CHX counter	Shiga toxin inh	SARS PLP yeast	NS1 function inh	Pf growth 96h
COc1cccc(CNC(=O)c2ccc(NC(=O)C3CCCO3)cc2)c1 (stereo not drawn)	16%	1	-5	-2%	-3%	74%
CCN(CC)c1ccc(S(=O)(=O)N2CCOCC2)cc1NC(=O)CSC(=S)N1CCCC1	?	-1	15	9%	16%	10µM*
Cc1ccc(S(=O)(=O)N2CCC(=O)N(C(COCc3ccc(Cl)cc3)Cc3ccccc3)CC2)cc1 (stereo not drawn)	12µM*	0	40	-26%	?	10µM*
O=C(c1cc(COc2ccccc2)on1)N1CCCC(OCc2cccnc2)C1 (stereo not drawn)	1%	8	7	14%	-13%	?
Cc1ccc(Cc2cnc(NC(=O)C3CCCO3)s2)cc1 (stereo not drawn)	325%	34*	138*	3%	-18%	i
Cc1nn(-c2ccc(Cl)nn2)c(=O)c2ccccc12	108%	27*	49	-2%	.	78%
COC(=O)Nc1nc2ccc(Br)cc2s1	32%	16	26	1%	1%	33%
COc1cccc(C(=O)Nc2cccc(NC(C)=O)c2)c1	31%	11	29	-2%	5%	?
CCCCOc1ccc(/C=c2\sc3ncnn3c2=O)cc1	12%	-1	0	-2%	3%	1.5µM*
CC1CCN(CCc2nc3cc(NC(=O)COc4ccc([N+](=O)[O-])cc4)ccc3n2C)CC1	3.7µM*	7	-4	1%	-5%	?
CCN(CC)c1ccc(NC(=O)c2c(OC)cccc2OC)c(C)c1	-26%	9	-17	.	-2%	-19%
Cc1cc(N)n(-c2ccccc2)n1	12%	13	21	4%	?	199%
Cn1c(CCNC(=O)C(C)(C)C)nc2ccccc21	21%	2	-13	1%	1%	5%
Cc1cc(-c2ccccc2)n2ncc(-c3ccccc3)c2n1	161%	47*	97*	17%	5%	-1%
CN(C(=O)c1ccncc1)c1nnc(-c2ccccn2)s1	68%	35*	75	-6%	-6%	0%
CSCC[C@H](NC(=O)N1CCn2c1nc1ccccc12)C(=O)NCc1ccccc1	-5%	-3	-4	11%	-11%	1%
O=C(C1CCN(S(=O)(=O)N2CCCCC2)CC1)N1CCCCC1	27%	-2	-6	-8%	-9%	6%
Cc1nc(NC(=O)C2CC2)sc1C(=O)Nc1ccccc1Cl	83%	33*	19	-5%	-2%	-13%
Cc1cnc(C(=O)OCC(=O)c2cccc3ccccc23)cn1	10%	.	.	-3%	.	-1%
OC(CNC1CCCC1)COc1ccccc1Br (stereo not drawn)	-102%	-1	11	.	11%	-97%
Cc1ccc2sc(NC(=O)C3CC3)nc2c1C	39%	36*	63*	-32%	-43%	49%
O=[N+]([O-])c1cccc(-c2noc(-c3ccco3)n2)c1	102%	28*	63*	2%	-2%	i
COc1ccc(C(c2nnnn2C2CCCC2)N2CCc3ccccc3C2)cc1OC (stereo not drawn)	3.7µM*	-3	18	-7%	-32%	35%
CC(=O)NCCC(=O)N(C)CC1CCN(CCc2cccc(C(F)(F)F)c2)CC1	-34%	1	5	-6%	-3%	?
C=CCNc1nc(N)c([N+](=O)[O-])c(N2CCCCCC2)n1	-10%	-3	2	-1%	-56%	-2%
SMILES	Pf growth 48h	CHX counter	Shiga toxin inh	SARS PLP yeast	NS1 function inh	Pf growth 96h
CCOC(=O)CC1CCCCN1C(=O)c1ccc2nc(CCOC)oc2c1 (stereo not drawn)	-1%	24	10	14%	0%	19%
CCCCNCCCOc1ccc(C)cc1Br	?	2	16	0%	5%	2.3µM*
COC(=O)c1ccc(NS(=O)(=O)c2c(C)[nH]c(C)c2C(=O)N2CCCC2)cc1	11%	-2	-7	2%	6%	41%
C#Cc1ccc([C@@H]2C=C(C(=O)O)O[C@H](OCc3ccc(CO)cc3)C2)cc1	30%	5	-13	-3%	5%	44%
COc1cccc(NC(=O)C(=O)N/N=C(\C)CC(=O)Nc2ccc(NC(C)=O)cc2)c1	128%	32*	84*	-6%	-4%	114%
CCOC(=O)C1CCN(C(=S)Nc2cccc(C)c2)CC1	-14%	8	-8	-3%	4%	27%
COc1ccccc1CCNC(=O)CSc1nc(-c2ccco2)cc(C(F)(F)F)n1	.	8	-6	?	1%	?
Cc1cc(NC(=O)c2cccc([N+](=O)[O-])c2)no1	13%	-2	29	-3%	2%	16%
Clc1ccc(C2=Nn3c(nnc3-c3cccs3)SC2)cc1	?	-1	27	10%	8%	?
CC(=O)Nc1cccc(OC(=O)N2CCOCC2)c1	22%	8	-18	1%	0%	?
O=C(CSc1nnc(CNC(=O)c2ccccc2F)o1)NCc1ccccc1	13%	6	-2	-1%	.	3%
O=C(O)CCNc1ccc(Cl)cc1	-4%	-2	-6	-1%	6%	?
CC1(c2ccccc2Cl)NC(=O)N(CC(=O)Nc2ccc3c(c2)OCO3)C1=O (stereo not drawn)	?	-3	-5	1%	5%	?
CC(=O)OC1CC(c2cc(C(C)(C)C)c(O)c(C(C)(C)C)c2)=NO1 (stereo not drawn)	-13%	-1	-20	-1%	8%	12%
Cc1ccc(-c2nnn(CC(=O)N(CC(=O)NC3CCCC3)c3cnc4ccccc4c3)n2)o1	?	1	-16	-1%	-5%	9.3µM*
CCOCC(=O)Nc1c(C(=O)Nc2ccc3c(c2)OCCO3)oc2ccccc12	147%	37*	126*	-1%	.	138%
CC(=O)Nc1ccc(CN2CCC(CO)(CCOc3ccccc3)CC2)cc1	24%	-1	-3	-1%	-1%	?
COc1cccc(C(=O)Cn2c(=N)n(C)c3ccccc32)c1	62%	31*	30	8%	-49%	29%
CCOC(=O)/C(C#N)=C\c1ccc(OCC(=O)Nc2ccc(C)cc2C)c(OC)c1	39%	3	-7	2%	4%	2.6µM*
O=C(CCCc1c[nH]c2ccccc12)N1CCN(S(=O)(=O)c2cccs2)CC1	?	-2	-5	-3%	-20%	?
Cc1ccc(NC(=O)CSCc2ccco2)cc1	69%	23*	105*	-1%	.	17%
O=C(CN(Cc1ccco1)S(=O)(=O)c1ccccc1)N/N=C/c1cccc(O)c1	-29%	-3	48*	2%	-21%	-23%
COc1cc2c(cc1OC)CN(c1ccc(F)cc1[N+](=O)[O-])CC2	3%	30*	72*	-4%	-2%	15%
